Experimental data: PubChem BioAssay (NCI)
Several values for one entry are separate records, joined by “and”; a condition that tells them apart may be missing. Identical values can stand only once. This is part of a sample that, as a whole, favours compounds with a hit. Of some 79,000 tested, about 15% had one in any assay. The source holds several records for some structures; these can differ, active in one and inactive in another. Activity calls are given as the source filed them. Rule as the data show it: active = growth inhibition above about 70%; inactive = the rest.

Columns and labels:
[1] = NCI Yeast Anticancer Drug Screen. Data for the rad52 strain (AID 147);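 also: 0% = growth of vehicle-treated control cultures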; conditions: S. cerevisiae rad52 mutant growth inhibition, stronger effect = higher value
Outline: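 Measured: yeast growth inhibition. System: strain with a defined DNA damage repair alteration. Reference: vehicle-treated control cultures.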

[2] = NCI Yeast Anticancer Drug Screen. Data for the wt1 strain (AID 149);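 also: 0% = growth of vehicle-treated wt1 cultures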; conditions: S. cerevisiae wt1 strain (SPY 50644) growth inhibition, stronger effect = higher value
Outline: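 Vehicle-normalised growth inhibition; strain wt1; compound exposure.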

[3] = NCI Yeast Anticancer Drug Screen. Data for the rad50EPP+ strain (AID 151);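 also: 0% = growth of vehicle-treated control cultures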; conditions: S. cerevisiae rad50 mutant strain, stronger effect = higher value
Outline: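 One strain with a rad50 alteration (rad50EPP+) was compound-treated, its growth then compared to that of vehicle controls.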

[4] = NCI Yeast Anticancer Drug Screen. Data for the mgt1 strain (AID 153); conditions: S. cerevisiae mgt1 mutant growth inhibition, stronger effect = higher value
Outline: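 After exposure of the mgt1 yeast mutant to compound, growth was measured and reported as inhibition compared with vehicle controls.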

[5] = NCI Yeast Anticancer Drug Screen. Data for the rad50 strain (AID 155);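 also: 0% = growth of vehicle-only cultures of the same strain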; conditions: S. cerevisiae rad50 strain growth inhibition, stronger effect = higher value
Outline: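 A DNA repair-deficient yeast mutant serves as the test organism; compound-induced growth inhibition is calculated against vehicle-treated cells.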

[6] = NCI Yeast Anticancer Drug Screen. Data for the mec2-1 strain (AID 157); conditions: S. cerevisiae mec2-1 strain, stronger effect = higher value
Outline: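 Test agents were screened against the mec2-1 yeast strain, with defined DNA repair or cell cycle alteration. Growth was scored as inhibition against vehicle-only controls.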

[7] = NCI Yeast Anticancer Drug Screen. Data for the rad14 strain (AID 159);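 also: 0% = growth of vehicle-treated control cultures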; conditions: S. cerevisiae rad14 strain growth inhibition, stronger effect = higher value
Outline: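 Vehicle-treated cultures served as the baseline for growth inhibition of a DNA repair-mutant yeast strain exposed to each compound.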

[8] = NCI Yeast Anticancer Drug Screen. Data for the sgs1 mgt1 strain (AID 161);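 also: 0% = growth of cultures given vehicle only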; conditions: S. cerevisiae sgs1 mgt1 strain, stronger effect = higher value
Outline: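 Genetically altered yeast, compound exposure, growth inhibition relative to vehicle.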

[9] = NCI Yeast Anticancer Drug Screen. Data for the CLN2oe strain (AID 163);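 also: 0% = growth of vehicle-only control cultures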; conditions: S. cerevisiae CLN2oe strain, stronger effect = higher value
Outline: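 Here, growth inhibition in a cell-cycle-altered yeast strain after compound exposure was quantified against vehicle control growth.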

[10] = NCI Yeast Anticancer Drug Screen. Data for the cln2 rad14 strain (AID 165);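 also: 0% = growth equal to vehicle treated cultures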; conditions: S. cerevisiae cln2 rad14 strain, stronger effect = higher value
Outline: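 Growth of compound-exposed yeast (cln2 rad14 genotype) measured and expressed as inhibition relative to vehicle.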

[11] = NCI Yeast Anticancer Drug Screen. Data for the bub3 strain (AID 167); conditions: S. cerevisiae bub3 mutant strain, stronger effect = higher value
Outline: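 Inhibition values come from growth of compound-treated mutant yeast normalised to vehicle-treated controls.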

[12] = NCI Yeast Anticancer Drug Screen. Data for the wt2 strain (AID 169);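 also: 0% = growth of vehicle-treated yeast cultures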; conditions: S. cerevisiae wt2 strain growth inhibition, stronger effect = higher value
Outline: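 Genetically defined yeast strains from a DNA-repair/cell-cycle panel were used. Compound-exposed yeast growth was measured, and the inhibition was calculated relative to vehicle treatment.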

[13] = NCI Yeast Anticancer Drug Screen. Data for the mlh1 strain (AID 171);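 also: 0% = growth of vehicle-treated control cultures of the same strain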; conditions: S. cerevisiae mlh1 strain growth inhibition, stronger effect = higher value
Outline: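 Here the genetically defined yeast mutant is grown with each compound, and the extent to which its growth falls below that of vehicle-exposed cells is reported.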

[14] = NCI Yeast Anticancer Drug Screen. Data for the sgs1 strain (AID 173);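 also: 0% = growth of vehicle-only control cultures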; conditions: S. cerevisiae sgs1 mutant, stronger effect = higher value
Outline: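 Relative growth inhibition, referenced to vehicle, was determined in a yeast strain with a defined alteration affecting DNA damage repair or cell cycle control after compound exposure.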

[15] = NCI Yeast Anticancer Drug Screen. Data for the mlh1 rad18 strain (AID 175); conditions: S. cerevisiae mlh1 rad18 strain growth inhibition, stronger effect = higher value
Outline: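 In this whole-cell yeast screen, a strain with altered DNA damage repair is challenged with compound, and its growth is measured against matched vehicle-treated controls.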

[16] = NCI Yeast Anticancer Drug Screen. Data for the rad18 strain (AID 177); conditions: S. cerevisiae rad18 mutant growth inhibition, stronger effect = higher value
Outline: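 Screen uses a yeast strain with a defined lesion in DNA damage repair; compound effect is read as loss of growth compared to untreated vehicle cultures.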

[17] = at 5.0 µM (retest, dose inferred, filed as 0.5)
[18] = at 50.0 µM (retest, dose inferred, filed as 5.0)

Measured: growth inhibition

S=c1sc2c(s1)SCCS2
inactive: [1]; at 1.2 µM 1% | [1]; at 3.7 µM 1% | [1]; at 11.0 µM 4% | [1]; at 33.0 µM 5% | [1]; at 100.0 µM 7% | [2]; at 1.2 µM -1% | [2]; at 3.7 µM 1% | [2]; at 11.0 µM 1% | [2]; at 33.0 µM 0% | [2]; at 100.0 µM 2% | [3]; at 1.2 µM 2% | [3]; at 3.7 µM 3% | [3]; at 11.0 µM 6% | [3]; at 33.0 µM 14% | [3]; at 100.0 µM 9% | [4]; at 1.2 µM -2% | [4]; at 3.7 µM -1% | [4]; at 11.0 µM 18% | [4]; at 33.0 µM -14% | [4]; at 100.0 µM 5% | [5]; at 1.2 µM 0% | [5]; at 3.7 µM 3% | [5]; [17] 14% | [5]; at 11.0 µM -16% | [5]; at 33.0 µM 5% | [5]; [18] 49% | [5]; at 50.0 µM 13.7% and 58.8% | [5]; at 100.0 µM 6% | [6]; at 1.2 µM 2% | [6]; at 3.7 µM 2% | [6]; [17] -11% | [6]; at 11.0 µM -1% | [6]; at 33.0 µM -2% | [6]; [18] 23% | [6]; at 50.0 µM 5.65% and 50% | [6]; at 100.0 µM 0% | [7]; at 1.2 µM 1% | [7]; at 3.7 µM -4% | [7]; at 11.0 µM -2% | [7]; at 33.0 µM -1% | [7]; at 100.0 µM 5% | [8]; [17] -8% | [8]; [18] 54% | [9]; at 1.2 µM 0% | [9]; at 3.7 µM 0% | [9]; at 11.0 µM -2% | [9]; at 33.0 µM -4% | [9]; at 100.0 µM 0% | [10]; [17] -14% | [10]; [18] 32% | [10]; at 50.0 µM 7.95% and 60.4% | [11]; at 1.2 µM 1% | [11]; at 3.7 µM 2% | [11]; [17] -20% | [11]; at 11.0 µM 6% | [11]; at 33.0 µM 5% | [11]; [18] 49% | [11]; at 50.0 µM 20.4% and 64.8% | [11]; at 100.0 µM 4% | [12]; at 1.2 µM 1% | [12]; at 3.7 µM 2% | [12]; at 11.0 µM 2% | [12]; at 33.0 µM 3% | [12]; at 100.0 µM 4% | [13]; at 1.2 µM 1% | [13]; at 3.7 µM -2% | [13]; at 11.0 µM 5% | [13]; at 33.0 µM 1% | [13]; at 100.0 µM 3% | [14]; at 1.2 µM -1% | [14]; at 3.7 µM -1% | [14]; at 11.0 µM 0% | [14]; at 33.0 µM 0% | [14]; at 100.0 µM 3% | [15]; [17] 46% | [15]; [18] 59% | [15]; at 50.0 µM 20.8% and 57.5% | [16]; at 1.2 µM -4% | [16]; at 3.7 µM -3% | [16]; at 11.0 µM -2% | [16]; at 33.0 µM -15% | [16]; at 100.0 µM 6%
-2% (inactive) and 75.5% (active): [8]; at 50.0 µM

COC(=O)C1=C(C(=O)OC)C(C(=O)OC)C(C(=O)OC)C(C(=O)OC)(C(=O)OC)C(C(=O)OC)=C1C(=O)OC (stereo unspecified)
inactive: [1]; at 1.2 µM -2% | [1]; at 3.7 µM -6% | [1]; at 11.0 µM 5% | [1]; at 33.0 µM 20% | [1]; at 100.0 µM 46% | [2]; at 1.2 µM -11% | [2]; at 3.7 µM -13% | [2]; at 11.0 µM -25% | [2]; at 33.0 µM 1% | [2]; at 100.0 µM 39% | [3]; at 1.2 µM -4% | [3]; at 3.7 µM -4% | [3]; at 11.0 µM -4% | [3]; at 33.0 µM 1% | [3]; at 100.0 µM 27% | [4]; at 1.2 µM -18% | [4]; at 3.7 µM -19% | [4]; at 11.0 µM -17% | [4]; at 33.0 µM 13% | [4]; at 100.0 µM 62% | [5]; at 1.2 µM -10% | [5]; at 3.7 µM -14% | [5]; [17] 25% | [5]; at 11.0 µM 7% | [5]; at 33.0 µM 25% | [5]; at 100.0 µM 62% | [6]; at 1.2 µM -13% | [6]; at 3.7 µM -14% | [6]; [17] 20% | [6]; at 11.0 µM 1% | [6]; at 33.0 µM 16% | [6]; at 50.0 µM 60.5% | [6]; at 100.0 µM 55% | [7]; at 1.2 µM -16% | [7]; at 3.7 µM -20% | [7]; at 11.0 µM -11% | [7]; at 33.0 µM 14% | [9]; at 1.2 µM -11% | [9]; at 3.7 µM -21% | [9]; at 11.0 µM -26% | [9]; at 33.0 µM -7% | [9]; at 100.0 µM -1% | [10]; at 50.0 µM 33% | [11]; at 1.2 µM -13% | [11]; at 3.7 µM -13% | [11]; at 11.0 µM -22% | [11]; at 33.0 µM 18% | [11]; at 50.0 µM 54.5% | [11]; at 100.0 µM 35% | [12]; at 1.2 µM -22% | [12]; at 3.7 µM -18% | [12]; at 11.0 µM -17% | [12]; at 33.0 µM 1% | [12]; at 100.0 µM 58% | [13]; at 1.2 µM -16% | [13]; at 3.7 µM -23% | [13]; at 11.0 µM -18% | [13]; at 33.0 µM -1% | [13]; at 100.0 µM 39% | [14]; at 1.2 µM -18% | [14]; at 3.7 µM -11% | [14]; at 11.0 µM -7% | [14]; at 33.0 µM 18% | [14]; at 100.0 µM 60% | [15]; [17] 26% | [15]; at 50.0 µM 67.4% | [16]; at 1.2 µM -20% | [16]; at 3.7 µM -21% | [16]; at 11.0 µM -5% | [16]; at 33.0 µM 17% | [16]; at 100.0 µM 51%
active: [5]; [18] 93% | [5]; at 50.0 µM 77.9% | [6]; [18] 94% | [7]; at 100.0 µM 73% | [8]; [17] 96% | [8]; [18] 99% | [8]; at 50.0 µM 80.1% | [10]; [17] 88% | [10]; [18] 97% | [11]; [17] 95% | [11]; [18] 99% | [15]; [18] 87%
